{"source": "paper PMC11062922", "about": "(Nature Chemical Biology, 2023)", "set-up_in_all_cases": "species or system human, MV4-11 + K-562 + COLO205 + SK-N-BE2 + OVCAR-8", "key": {"[1]": {"tested_on": "ADK", "details": "read-out: apparent Kd, n = 1"}, "[2]": {"tested_on": "CLK1", "details": "read-out: apparent Kd; compound concentrations: 100 nM and 1000 nM (sheet 'Samples'), CATDS: 5.4208995397741003E-2; n = 1"}, "[3]": {"tested_on": "DYRK1A", "details": "read-out: apparent Kd; compound concentrations: 100 nM and 1000 nM (sheet 'Samples'), CATDS: 5.0124883186775999E-2; n = 1"}, "[4]": {"tested_on": "GSK3A", "details": "read-out: apparent Kd; compound concentrations: 100 nM and 1000 nM (sheet 'Samples'), CATDS: 9.7790905070532702E-2; n = 1"}, "[5]": {"tested_on": "GSK3B", "details": "read-out: apparent Kd; compound concentrations: 100 nM and 1000 nM (sheet 'Samples'), CATDS: 0.116009702502103; n = 1"}, "[6]": {"tested_on": "ICK", "details": "read-out: apparent Kd; compound concentrations: 100 nM and 1000 nM (sheet 'Samples'), CATDS: 5.3965454645481803E-2; n = 1"}, "[7]": {"tested_on": "NQO2", "details": "read-out: apparent Kd; compound concentrations: 100 nM and 1000 nM (sheet 'Samples'), CATDS: 5.4334591839862598E-2; n = 1"}, "[8]": {"tested_on": "PRKCA", "details": "read-out: apparent Kd; compound concentrations: 100 nM and 1000 nM (sheet 'Samples'), CATDS: 0.15913397901311099; n = 1"}, "[9]": {"tested_on": "PRKCB", "details": "read-out: apparent Kd; compound concentrations: 100 nM and 1000 nM (sheet 'Samples'), CATDS: 9.8351239927142994E-2; n = 1"}, "[10]": {"tested_on": "PRKCD", "details": "read-out: apparent Kd; compound concentrations: 100 nM and 1000 nM (sheet 'Samples'), CATDS: 0.131457549494816; n = 1"}, "[11]": {"tested_on": "PRKCQ", "details": "read-out: apparent Kd; compound concentrations: 100 nM and 1000 nM (sheet 'Samples'), CATDS: 0.25317838429330802; n = 1"}, "[12]": {"tested_on": "RPS6KA6", "details": "read-out: apparent Kd; compound concentrations: 100 nM and 1000 nM (sheet 'Samples'), CATDS: 0.14606611193567601; n = 1"}, "[13]": {"tested_on": "RPS6KB1", "details": "read-out: apparent Kd, n = 1"}, "[14]": {"tested_on": "PIK3CB", "details": "read-out: apparent Kd; compound concentrations:100 nM and 1000 nM (sheet 'Samples'); n = 1"}, "[15]": {"tested_on": "PIK3CD", "details": "read-out: apparent Kd; compound concentrations:100 nM and 1000 nM (sheet 'Samples'); n = 1"}, "[16]": {"tested_on": "RIOK2", "details": "read-out: apparent Kd; compound concentrations:100 nM and 1000 nM (sheet 'Samples'); n = 1"}, "[17]": {"tested_on": "ADRBK1", "details": "read-out: apparent Kd, n = 1"}, "[18]": {"tested_on": "AKT2", "details": "read-out: apparent Kd, n = 1"}, "[19]": {"tested_on": "AKT3", "details": "read-out: apparent Kd; compound concentrations:100 nM and 1000 nM (sheet 'Samples'); n = 1"}, "[20]": {"tested_on": "NQO1", "details": "read-out: apparent Kd, n = 1"}, "[21]": {"tested_on": "PKN2", "details": "read-out: apparent Kd; compound concentrations:100 nM and 1000 nM (sheet 'Samples'); n = 1"}, "[22]": {"tested_on": "PRKCI", "details": "read-out: apparent Kd; compound concentrations:100 nM and 1000 nM (sheet 'Samples'); n = 1"}, "[23]": {"tested_on": "PRKG1", "details": "read-out: apparent Kd; compound concentrations:100 nM and 1000 nM (sheet 'Samples'); n = 1"}, "[24]": {"tested_on": "ROCK2", "details": "read-out: apparent Kd; compound concentrations:100 nM and 1000 nM (sheet 'Samples'); n = 1"}, "[25]": {"tested_on": "TTN", "details": "read-out: apparent Kd; compound concentrations:100 nM and 1000 nM (sheet 'Samples'); n = 1"}, "[26]": {"tested_on": "COX5A", "details": "read-out: apparent Kd; compound concentrations: 100 nM and 1000 nM (sheet 'Samples'), CATDS: 0.48232246819666902; n = 1"}, "[27]": {"tested_on": "AKT1", "details": "read-out: apparent Kd; compound concentrations: 100 nM and 1000 nM (sheet 'Samples'), CATDS: 0.12373221048930499; n = 1"}, "[28]": {"tested_on": "CDK6", "details": "read-out: apparent Kd; compound concentrations: 100 nM and 1000 nM (sheet 'Samples'), CATDS: 0.120580307710246; n = 1"}, "[29]": {"tested_on": "MAP2K1", "details": "read-out: apparent Kd; compound concentrations: 100 nM and 1000 nM (sheet 'Samples'), CATDS: 0.131345384217323; n = 1"}, "[30]": {"tested_on": "MAP2K2", "details": "read-out: apparent Kd; compound concentrations: 100 nM and 1000 nM (sheet 'Samples'), CATDS: 0.121431246351448; n = 1"}, "[31]": {"tested_on": "NNT", "details": "read-out: apparent Kd; compound concentrations: 100 nM and 1000 nM (sheet 'Samples'), CATDS: 0.14240170913061401; n = 1"}, "[32]": {"details": "compound concentrations:100 nM and 1000 nM (sheet 'Samples')"}}, "note": "Like-named read-outs stand apart in the source and are kept apart here.", "data": [{"smiles": "Cn1cc(C2=C(c3cn(CCCNC(=N)N)c4ccccc34)C(=O)NC2=O)c2ccccc21", "note": "[RO0318352-000]", "values": [{"measurement": "potency estimated from few doses", "setting": "[1]; compound concentrations: 100 nM and 1000 nM (sheet 'Samples'), CATDS: 5.0768617440539301E-2", "value": 1420, "unit": "nM"}, {"measurement": "potency estimated from few doses", "setting": "[2]", "value": 1010, "unit": "nM"}, {"measurement": "potency estimated from few doses", "setting": "[3]", "value": 1530, "unit": "nM"}, {"measurement": "potency estimated from few doses", "setting": "[4]", "value": 125, "unit": "nM"}, {"measurement": "potency estimated from few doses", "setting": "[5]", "value": 83.7, "unit": "nM"}, {"measurement": "potency estimated from few doses", "setting": "[6]", "value": 1040, "unit": "nM"}, {"measurement": "potency estimated from few doses", "setting": "[7]", "value": 1000, "unit": "nM"}, {"measurement": "potency estimated from few doses", "setting": "[8]", "value": 45.1, "unit": "nM"}, {"measurement": "potency estimated from few doses", "setting": "[9]", "value": 124, "unit": "nM"}, {"measurement": "potency estimated from few doses", "setting": "[10]", "value": 64.4, "unit": "nM"}, {"measurement": "potency estimated from few doses", "setting": "[11]", "value": 21.7, "unit": "nM"}, {"measurement": "potency estimated from few doses", "setting": "[12]", "value": 52.6, "unit": "nM"}, {"measurement": "potency estimated from few doses", "setting": "[13]; compound concentrations: 100 nM and 1000 nM (sheet 'Samples'), CATDS: 4.9333736806527098E-2", "value": 1670, "unit": "nM"}]}, {"smiles": "O=c1cc(N2CCOCC2)nc2n(Cc3cccc4ccccc34)ccn12", "note": "[GSK2333389A]", "values": [{"measurement": "potency estimated from few doses", "setting": "[1]; [32]", "value": 889, "unit": "nM"}, {"measurement": "potency estimated from few doses", "setting": "[14]", "value": 16.1, "unit": "nM"}, {"measurement": "potency estimated from few doses", "setting": "[15]", "value": 214, "unit": "nM"}, {"measurement": "potency estimated from few doses", "setting": "[16]", "value": 1890, "unit": "nM"}]}, {"smiles": "CCn1c(-c2nonc2N)nc2cnc(Oc3cccc(NC(=O)c4ccc(OCCN5CCOCC5)cc4)c3)cc21.Cl", "note": "[GSK269962B]", "values": [{"measurement": "potency estimated from few doses", "setting": "[17]; [32]", "value": 1480, "unit": "nM"}, {"measurement": "potency estimated from few doses", "setting": "[18]; [32]", "value": 2180, "unit": "nM"}, {"measurement": "potency estimated from few doses", "setting": "[19]", "value": 1600, "unit": "nM"}, {"measurement": "potency estimated from few doses", "setting": "[20]; [32]", "value": 175, "unit": "nM"}, {"measurement": "potency estimated from few doses", "setting": "[21]", "value": 1850, "unit": "nM"}, {"measurement": "potency estimated from few doses", "setting": "[22]", "value": 1970, "unit": "nM"}, {"measurement": "potency estimated from few doses", "setting": "[23]", "value": 70.3, "unit": "nM"}, {"measurement": "potency estimated from few doses", "setting": "[24]", "value": 294, "unit": "nM"}, {"measurement": "potency estimated from few doses", "setting": "[13]; [32]", "value": 719, "unit": "nM"}, {"measurement": "potency estimated from few doses", "setting": "[25]", "value": 388, "unit": "nM"}]}, {"smiles": "O=C(Nc1cccc(-c2nn3ccccc3c2-c2ccnc(Nc3cccc(C(F)(F)F)c3)n2)c1)c1c(F)cccc1F", "note": "[GSK292658A]", "values": [{"measurement": "potency estimated from few doses", "setting": "[1]; compound concentrations: 100 nM and 1000 nM (sheet 'Samples'), CATDS: 0.51902262396373799", "value": 1330, "unit": "nM"}, {"measurement": "potency estimated from few doses", "setting": "[26]", "value": 1540, "unit": "nM"}]}, {"smiles": "Cn1cc(C2=C(c3ccc4ccccc4c3)C(=O)NC2=O)c2ccccc21", "note": "[RO0317254-000]", "values": [{"measurement": "potency estimated from few doses", "setting": "[17]; compound concentrations: 100 nM and 1000 nM (sheet 'Samples'), CATDS: 0.11613570195442", "value": 2340, "unit": "nM"}, {"measurement": "potency estimated from few doses", "setting": "[27]", "value": 2050, "unit": "nM"}, {"measurement": "potency estimated from few doses", "setting": "[18]; compound concentrations: 100 nM and 1000 nM (sheet 'Samples'), CATDS: 0.121499008172246", "value": 2130, "unit": "nM"}, {"measurement": "potency estimated from few doses", "setting": "[28]", "value": 2160, "unit": "nM"}, {"measurement": "potency estimated from few doses", "setting": "[29]", "value": 1820, "unit": "nM"}, {"measurement": "potency estimated from few doses", "setting": "[30]", "value": 2130, "unit": "nM"}, {"measurement": "potency estimated from few doses", "setting": "[31]", "value": 1570, "unit": "nM"}, {"measurement": "potency estimated from few doses", "setting": "[20]; compound concentrations: 100 nM and 1000 nM (sheet 'Samples'), CATDS: 0.12637990091667001", "value": 1960, "unit": "nM"}]}]}
